Measurements as given in the supplement of paper PMC10849652.
Targets with a hit are over-represented here; the source holds about 7,900 in all. About 0.6% of all pairs of compound and target were hits. A number with no mark means an inactive call.

Tests used:
Test in all cases: log2 fold change, soluble protein after heating vs DMSO (PISA); higher = thermal stabilisation; K562 cells, 10 uM, 30 min; active = over 0.2 and 3.5 SD of the protein, either way, in both replicates (recomputed)
[1] = compound: C#Cc1cccc(Nc2ncnc3cc(OCCOC)c(OCCOC)cc23)c1 [erlotinib]
Outline: (§1)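 Soluble protein was defined as the supernatant after 21,000xg for 90 min. It came from K562 cells at 2×10^6 cells/mL given 10 μM compound for 30 min, heated in aliquots for 3 min across 48°C-58°C, pooled, and extracted in PBS with 0.5% NP-40 at 4°C, and was quantified by TMTpro 16plex LC-MS/MS with equalised channel sums. Thermal stability against control samples, from duplicates, is reported as log2 fold change.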

[2] = compound: C/C(=N\NC(=O)C1=CC(=CC=C1)S(=O)(=O)N2CCOCC2)/C3=C(C=CC(=C3)Cl)O
Outline: as §1

[3] = compound: C1=CC(=C(C=C1Cl)C2=NC3=NC=CN=C3C(=N2)NC4=CC=NC=C4)F
Outline: as §1

[4] = compound: C1=CC(=CC=C1C2=NC3=C(N2)C=C(C=C3)C(=O)N)OC4=CC=C(C=C4)Cl
Outline: as §1

[5] = compound: C1=CC2=C(C=CC(=C2)/C=C\3/C(=O)NC(=NCC4=CC=CS4)S3)N=C1
Outline: as §1

[6] = compound: C1=CC2=NC=CN=C2C=C1/C=C/3\C(=O)NC(=O)S3
Outline: as §1

[7] = compound: C1=CC=C(C=C1)C2=NC(=C(N2)C3=CC=NC=C3)C4=CC(=C(C=C4)Cl)O
Outline: as §1

[8] = compound: C1=CC=C2C(=C1)C3=NNC4=CC=CC(=C43)C2=O
Outline: as §1

[9] = compound: C1CCN(C1)C(=O)NC2=CC=CC(=C2)NC3=NC=C(C(=N3)NCCC4=CN=CN4)Br
Outline: as §1

[10] = compound: C1CN(CCC1(CC2=CC=C(C=C2)Cl)N)C3=NC=NC4=C3C=CN4
Outline: as §1

[11] = compound: C1COCCN1CCN2C3=CC=CC=C3N=C2NC(=O)C4=CC(=CC=C4)[N+](=O)[O-] [IRAK-1-4 Inhibitor I]
Outline: as §1

[12] = compound: C=CC(=O)N1CCC[C@@H](n2nc(-c3ccc(Oc4ccccc4)cc3)c3c(N)ncnc32)C1 [ibrutinib]
Outline: as §1

[13] = compound: CC(=O)c1cnc2ccc(-c3cc(Cl)c(O)c(Cl)c3)nc2c1N[C@H]1CC[C@H](CN(C)C)CC1
Outline: as §1

[14] = compound: CC(C)(C)Cn1c(N)nc2ccc(-c3[nH]c(C(C)(C)C)nc3-c3ccc(F)cc3)nc21 [ralimetinib]
Outline: as §1

[15] = compound: CC(C)(O)CC(=O)NCCn1ccc2ncnc(Nc3ccc(Oc4cccc(C(F)(F)F)c4)c(Cl)c3)c21
Outline: as §1

[16] = compound: CC(C)C1=C2N=C(C=C(N2N=C1)NCC3=CC=CC=C3)NCCCCCCN
Outline: as §1

[17] = compound: CC(C)C[C@@H](C=O)NC(=O)[C@H](CC(C)C)NC(=O)[C@H](CC(C)C)NC(=O)OCc1ccccc1
Outline: as §1

[18] = compound: CC(C)N(C[C@H]1O[C@@H](n2cnc3c(N)ncnc32)[C@H](O)[C@@H]1O)[C@H]1C[C@@H](CCc2nc3cc(C(C)(C)C)ccc3[nH]2)C1 [pinometostat]
Outline: as §1

[19] = compound: CC1=C(C(CC(=O)N1)C2=CC=C(C=C2)C(F)(F)F)C(=O)NC3=C(C=C4C(=C3)C=NN4)F
Outline: as §1

[20] = compound: CC1=C(C2=C(C=C1)C(=O)C3=CC=CC=C3N2CCCN)C
Outline: as §1

Sequence of UniProt P62070 (P62070 whole entry, looked up): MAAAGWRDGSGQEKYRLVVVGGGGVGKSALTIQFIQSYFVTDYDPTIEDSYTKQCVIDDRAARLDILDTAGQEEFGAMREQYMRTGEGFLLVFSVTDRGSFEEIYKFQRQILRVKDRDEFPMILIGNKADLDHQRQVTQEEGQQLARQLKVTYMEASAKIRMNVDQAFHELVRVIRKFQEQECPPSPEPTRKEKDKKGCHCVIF
Sequence of UniProt Q96T51 (Q96T51 whole entry, looked up): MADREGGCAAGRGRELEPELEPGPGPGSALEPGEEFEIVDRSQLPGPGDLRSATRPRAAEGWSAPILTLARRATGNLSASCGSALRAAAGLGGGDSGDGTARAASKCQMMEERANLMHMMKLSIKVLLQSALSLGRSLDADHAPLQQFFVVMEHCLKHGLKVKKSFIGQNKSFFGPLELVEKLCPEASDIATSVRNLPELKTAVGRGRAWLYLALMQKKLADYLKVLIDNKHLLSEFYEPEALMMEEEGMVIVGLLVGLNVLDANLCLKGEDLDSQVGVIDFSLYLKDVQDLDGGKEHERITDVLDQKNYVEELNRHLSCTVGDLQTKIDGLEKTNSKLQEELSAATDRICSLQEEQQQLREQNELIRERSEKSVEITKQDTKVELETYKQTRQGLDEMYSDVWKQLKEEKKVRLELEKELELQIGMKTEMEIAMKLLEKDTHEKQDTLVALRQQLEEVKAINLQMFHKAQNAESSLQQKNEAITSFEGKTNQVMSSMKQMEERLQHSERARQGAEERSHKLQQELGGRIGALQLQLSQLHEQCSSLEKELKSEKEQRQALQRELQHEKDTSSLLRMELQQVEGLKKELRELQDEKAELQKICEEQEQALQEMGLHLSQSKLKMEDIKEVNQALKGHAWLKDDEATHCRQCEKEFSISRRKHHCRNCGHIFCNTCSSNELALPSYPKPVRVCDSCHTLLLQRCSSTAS
Sequence of UniProt Q96EU6 (Q96EU6 whole entry, looked up): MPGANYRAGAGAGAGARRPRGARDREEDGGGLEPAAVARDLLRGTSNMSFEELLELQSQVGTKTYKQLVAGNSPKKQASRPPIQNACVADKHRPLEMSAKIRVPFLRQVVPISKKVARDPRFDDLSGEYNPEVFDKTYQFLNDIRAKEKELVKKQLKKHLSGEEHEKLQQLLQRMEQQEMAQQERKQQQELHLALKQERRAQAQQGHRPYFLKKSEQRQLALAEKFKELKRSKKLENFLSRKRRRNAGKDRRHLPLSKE
Sequence of UniProt Q9Y3L5 (Q9Y3L5 whole entry, looked up): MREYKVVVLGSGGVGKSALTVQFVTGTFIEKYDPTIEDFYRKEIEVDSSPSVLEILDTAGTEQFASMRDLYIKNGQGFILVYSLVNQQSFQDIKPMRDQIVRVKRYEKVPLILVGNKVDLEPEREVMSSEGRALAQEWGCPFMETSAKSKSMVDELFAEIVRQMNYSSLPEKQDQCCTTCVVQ
Sequence of UniProt Q9H6H4 (Q9H6H4 whole entry, looked up): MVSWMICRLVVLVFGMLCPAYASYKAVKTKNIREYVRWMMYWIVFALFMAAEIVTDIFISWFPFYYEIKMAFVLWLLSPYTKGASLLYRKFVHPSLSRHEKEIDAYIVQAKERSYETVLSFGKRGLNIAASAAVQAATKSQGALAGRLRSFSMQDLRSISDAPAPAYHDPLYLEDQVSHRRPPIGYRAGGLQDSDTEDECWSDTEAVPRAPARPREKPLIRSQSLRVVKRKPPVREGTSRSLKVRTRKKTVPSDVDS
Sequence of UniProt Q9UBS8 (Q9UBS8 whole entry, looked up): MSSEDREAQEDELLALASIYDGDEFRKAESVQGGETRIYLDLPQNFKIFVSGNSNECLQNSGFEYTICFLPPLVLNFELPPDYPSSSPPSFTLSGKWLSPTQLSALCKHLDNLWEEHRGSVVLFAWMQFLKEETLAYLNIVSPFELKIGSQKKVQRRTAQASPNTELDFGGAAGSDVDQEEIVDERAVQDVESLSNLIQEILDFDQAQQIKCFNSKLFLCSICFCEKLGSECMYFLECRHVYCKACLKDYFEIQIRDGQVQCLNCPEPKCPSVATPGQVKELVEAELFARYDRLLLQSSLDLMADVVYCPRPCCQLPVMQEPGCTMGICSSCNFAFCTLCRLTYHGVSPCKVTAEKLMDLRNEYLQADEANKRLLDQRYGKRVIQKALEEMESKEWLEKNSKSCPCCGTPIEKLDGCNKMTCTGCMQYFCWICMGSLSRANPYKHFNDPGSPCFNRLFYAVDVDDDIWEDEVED
Sequence of UniProt Q01196 (Q01196 whole entry, looked up): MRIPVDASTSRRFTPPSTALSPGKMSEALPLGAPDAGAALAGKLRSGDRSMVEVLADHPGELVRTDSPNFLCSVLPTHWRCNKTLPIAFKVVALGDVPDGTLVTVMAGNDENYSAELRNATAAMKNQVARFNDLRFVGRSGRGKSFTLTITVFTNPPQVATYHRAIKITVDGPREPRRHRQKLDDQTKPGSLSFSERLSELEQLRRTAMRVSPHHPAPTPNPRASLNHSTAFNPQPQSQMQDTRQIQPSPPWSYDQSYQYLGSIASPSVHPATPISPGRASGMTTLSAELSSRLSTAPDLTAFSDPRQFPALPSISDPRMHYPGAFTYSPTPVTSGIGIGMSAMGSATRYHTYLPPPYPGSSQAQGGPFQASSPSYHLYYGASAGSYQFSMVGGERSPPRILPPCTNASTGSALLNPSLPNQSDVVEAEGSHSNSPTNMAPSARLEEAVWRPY
Sequence of UniProt Q5VUM1 (Q5VUM1 whole entry, looked up): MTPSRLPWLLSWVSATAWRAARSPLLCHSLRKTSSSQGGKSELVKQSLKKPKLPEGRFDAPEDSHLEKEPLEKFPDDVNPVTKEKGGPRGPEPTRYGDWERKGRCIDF
Sequence of UniProt P04049 (P04049 whole entry, looked up): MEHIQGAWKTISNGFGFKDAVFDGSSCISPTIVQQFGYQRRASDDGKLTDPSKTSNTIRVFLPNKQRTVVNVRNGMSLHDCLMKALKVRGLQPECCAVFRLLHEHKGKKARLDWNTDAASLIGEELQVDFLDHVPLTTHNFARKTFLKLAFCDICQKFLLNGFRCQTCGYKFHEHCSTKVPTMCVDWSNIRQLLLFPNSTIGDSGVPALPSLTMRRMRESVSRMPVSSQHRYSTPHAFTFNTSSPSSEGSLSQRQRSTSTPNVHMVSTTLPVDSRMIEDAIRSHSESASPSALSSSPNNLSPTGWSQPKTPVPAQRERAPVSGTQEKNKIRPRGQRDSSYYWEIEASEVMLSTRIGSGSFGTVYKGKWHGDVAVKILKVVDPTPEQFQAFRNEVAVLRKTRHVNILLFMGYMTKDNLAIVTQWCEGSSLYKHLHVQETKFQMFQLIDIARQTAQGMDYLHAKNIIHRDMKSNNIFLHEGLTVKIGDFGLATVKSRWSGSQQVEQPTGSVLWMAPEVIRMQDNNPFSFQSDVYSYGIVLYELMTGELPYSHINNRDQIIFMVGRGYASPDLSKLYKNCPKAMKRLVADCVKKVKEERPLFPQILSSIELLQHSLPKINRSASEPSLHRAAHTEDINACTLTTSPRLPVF
Sequence of UniProt Q99719 (Q99719 whole entry, looked up): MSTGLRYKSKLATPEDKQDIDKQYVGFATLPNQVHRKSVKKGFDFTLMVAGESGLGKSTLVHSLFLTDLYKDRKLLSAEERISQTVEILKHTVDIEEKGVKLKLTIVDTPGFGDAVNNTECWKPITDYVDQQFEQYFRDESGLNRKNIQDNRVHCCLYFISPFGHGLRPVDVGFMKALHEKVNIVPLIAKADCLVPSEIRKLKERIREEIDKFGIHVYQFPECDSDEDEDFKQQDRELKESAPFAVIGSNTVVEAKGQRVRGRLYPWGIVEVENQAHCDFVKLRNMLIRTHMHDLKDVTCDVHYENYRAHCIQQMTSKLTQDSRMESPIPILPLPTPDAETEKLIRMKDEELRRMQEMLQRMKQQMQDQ
Sequence of UniProt Q99496 (Q99496 whole entry, looked up): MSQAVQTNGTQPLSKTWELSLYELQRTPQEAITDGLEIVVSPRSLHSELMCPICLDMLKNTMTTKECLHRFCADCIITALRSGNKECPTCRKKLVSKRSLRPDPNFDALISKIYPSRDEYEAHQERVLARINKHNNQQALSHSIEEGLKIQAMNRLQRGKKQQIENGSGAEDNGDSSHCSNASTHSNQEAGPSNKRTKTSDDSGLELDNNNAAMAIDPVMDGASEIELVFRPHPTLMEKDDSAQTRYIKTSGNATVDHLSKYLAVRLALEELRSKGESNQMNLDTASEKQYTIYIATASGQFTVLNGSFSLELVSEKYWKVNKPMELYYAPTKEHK
Sequence of UniProt Q8IZQ5 (Q8IZQ5 whole entry, looked up): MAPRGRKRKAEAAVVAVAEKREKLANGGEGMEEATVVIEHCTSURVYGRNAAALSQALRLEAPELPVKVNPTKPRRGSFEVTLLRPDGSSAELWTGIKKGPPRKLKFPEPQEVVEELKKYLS
Sequence of UniProt P60602 (P60602 whole entry, looked up): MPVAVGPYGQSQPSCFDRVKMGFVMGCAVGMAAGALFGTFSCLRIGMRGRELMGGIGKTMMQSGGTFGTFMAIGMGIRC
Sequence of UniProt P43003 (P43003 whole entry, looked up): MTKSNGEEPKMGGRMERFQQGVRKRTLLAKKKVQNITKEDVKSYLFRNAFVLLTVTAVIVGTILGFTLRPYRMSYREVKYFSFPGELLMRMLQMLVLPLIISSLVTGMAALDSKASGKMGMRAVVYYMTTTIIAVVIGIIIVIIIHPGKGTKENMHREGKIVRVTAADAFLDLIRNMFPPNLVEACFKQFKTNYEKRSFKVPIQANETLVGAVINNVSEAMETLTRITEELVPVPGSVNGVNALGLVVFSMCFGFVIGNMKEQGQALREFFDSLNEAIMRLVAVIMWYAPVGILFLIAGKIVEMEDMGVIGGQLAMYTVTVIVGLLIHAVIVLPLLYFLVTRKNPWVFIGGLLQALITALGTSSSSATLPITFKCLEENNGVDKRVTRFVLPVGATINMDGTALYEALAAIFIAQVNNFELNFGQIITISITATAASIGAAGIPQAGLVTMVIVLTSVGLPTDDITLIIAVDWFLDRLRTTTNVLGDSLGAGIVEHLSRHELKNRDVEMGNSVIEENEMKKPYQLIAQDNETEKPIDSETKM

Target | log2 fold change [1] | log2 fold change [2] | log2 fold change [3] | log2 fold change [4] | log2 fold change [5] | log2 fold change [6] | log2 fold change [7] | log2 fold change [8] | log2 fold change [9] | log2 fold change [10] | log2 fold change [11] | log2 fold change [12] | log2 fold change [13] | log2 fold change [14] | log2 fold change [15] | log2 fold change [16] | log2 fold change [17] | log2 fold change [18] | log2 fold change [19] | log2 fold change [20]
RNF14 (UniProt Q9UBS8) | -0.006 | 0.038 | 0.048 | 0.043 | 0.015 | -0.019 | 0.014 | -0.029 | 0.002 | 0.071 | 0.019 | 0.006 | 0.011 | -0.008 | -0.035 | -0.039 | 0.014 | -0.075 | 0.006 | -0.05
REEP4 (UniProt Q9H6H4) | -0.024 | 0.027 | -0.049 | 0.026 | -0.018 | 0.005 | 0.063 | -0.04 | 0.047 | -0.081 | 0.005 | -0.003 | -0.198 | 0.164 | -0.049 | -0.157 | 0.041 | 0.13 | 0.04 | 0.036
SLC1A3 (UniProt P43003) | 0.025 | 0.017 | 0.194 | 0.053 | -0.169 | 0.001 | 0.007 | 0.012 | 0.05 | 0.163 | – | 0.168 | 0.056 | 0.058 | 0.007 | 0.238 | -0.064 | – | 0.018 | 0.029
RPS14 (UniProt P62263) | -0.166 | -0.077 | -0.124 | 0.027 | -0.149 | -0.04 | 0.039 | 0.045 | 0.031 | -0.126 | -0.178 | 0.03 | 0.079 | 0.135 | -0.014 | -0.016 | 0.003 | -0.013 | 0.035 | -0.586 (active)
SEPTIN5 (UniProt Q99719) | 0.009 | 0.014 | 0.021 | 0.006 | 0.004 | 0.019 | -0.011 | 0.015 | -0.012 | 0.039 | 0.014 | -0.013 | -0.031 | -0.084 | -0.03 | 0.034 | -0.051 | -0.041 | -0.005 | 0.011
RUFY1 (UniProt Q96T51) | 0.01 | 0.094 | -0.046 | -0.018 | 0.022 | 0.034 | -0.027 | 0 | 0.031 | -0.084 | -0.019 | -0.002 | 0.101 | 0.034 | -0.092 | -0.182 | 0.011 | 0.083 | -0.003 | -0.014
RSL1D1 (UniProt O76021) | -0.115 | -0.156 | -0.504 | 0.073 | -0.054 | 0.057 | -0.141 | -0.086 | 0.016 | -0.193 | -0.071 | -0.011 | 0.22 | 0.105 | 0.212 | 0.538 | 0.076 | 0.393 | -0.072 | -0.299
RNF2 (UniProt Q99496) | -0.014 | 0.116 | -0.013 | -0.231 | -0.057 | -0.004 | – | -0.053 | -0.103 | -0.006 | -0.024 | 0.086 | 0.001 | – | -0.065 | 0.091 | – | 0.066 | 0.04 | -0.058
RRAS2 isoform 4 (UniProt P62070) | 0.002 | -0.076 | -0.046 | 0.015 | -0.006 | 0.038 | -0.015 | -0.059 | -0.085 | 0.093 | 0.011 | 0.097 | -0.009 | -0.023 | 0.242 | 0.077 | 0.005 | -0.034 | -0.019 | 0.077
RUNX1 isoform 8 (UniProt Q01196) | 0.122 | 0.081 | -0.03 | 0.048 | -0.001 | 0.032 | 0.131 | -0.033 | – | – | -0.102 | 0.058 | -0.207 | -0.043 | -0.138 | -0.184 | 0.082 | 0.069 | 0.076 | –
ROMO1 (UniProt P60602) | 0.016 | -0.092 | 0.045 | -0.01 | -0.009 | 0.018 | 0.008 | 0.003 | 0.039 | 0.001 | – | 0.069 | -0.044 | -0.024 | 0.052 | -0.051 | -0.083 | – | 0.039 | -0.077
SKP1 (UniProt P63208) | -0.003 | -0.036 | 0.05 | -0.011 | -0.048 | 0.045 | 0.047 | 0.009 | -0.006 | 0.03 | 0.069 | 0.054 | 0.03 | -0.02 | -0.045 | 0.068 | -0.069 | -0.08 | 0.042 | -0.049
SELENOH (UniProt Q8IZQ5) | 0.032 | 0.013 | -0.013 | -0.003 | -0.297 (active) | -0.002 | 0.034 | 0.003 | -0.052 | 0.032 | -0.018 | -0.039 | 0.13 | 0.086 | -0.017 | 0.059 | -0.012 | -0.012 | -0.052 | 0.057
RAF1 isoform 2 (UniProt P04049) | -0.048 | 0.08 | -0.129 | 0.04 | 0.197 | 0.02 | 0.513 (active) | 0.01 | -0.121 | 0.022 | -0.038 | -0.058 | -0.263 | -0.054 | -0.072 | -0.12 | 0.066 | 0.29 | – | 0.09
SDHAF4 (UniProt Q5VUM1) | 0 | 0.104 | 0.026 | 0.031 | 0.118 | 0.033 | – | -0.117 | 0.054 | 0.094 | -0.071 | 0.01 | -0.055 | – | 0.081 | 0.149 | – | -0.082 | -0.101 | 0.021
RAP2C (UniProt Q9Y3L5) | 0.021 | 0.119 | 0.205 | 0.01 | -0.097 | 0.026 | 0.026 | 0.167 | -0.008 | 0.034 | – | 0.016 | -0.032 | 0.021 | -0.107 | 0.148 | 0.048 | – | -0.104 | 0.11
RRP36 (UniProt Q96EU6) | -0.192 | -0.147 | -0.586 | -0.005 | -0.133 | -0.06 | 0.019 | 0.012 | 0.045 | -0.146 | – | 0.045 | 0.122 | 0.083 | 0 | 0.044 | 0.042 | – | 0.021 | -0.785 (active)
